Results as given in PubChem BioAssay AID1159580 (chemical genetic matrix, 2015).
Where “and” joins values, the source holds several entries; their conditions need not be identical. Identical values can stand only once. The whole screen tested about 5,500 compounds, of which about 2,000 (36%) were called active. Another 18% or so got no clear call; they are omitted. Cut-off read from the data, not from the text of the source: active = normalized growth mostly below about 0.91 (no sharp cut-off); inconclusive = no clear call, values can overlap the other calls; inactive = mostly above about 0.92. The list shows a part of the results.

Assay: chemical genetic growth profiling, strain panel (AID 1159580);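 note: tested at 20 µM; growth read once vehicle control cultures reached saturation at 30 °C; 1 = growth at the plate median or of vehicle wells; lower values mean less growth of the strain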
Conditions: S. cerevisiae deletion strains, growth OD

Measured: normalized growth

CC(=O)OCC1=C(C(=O)O)N2C(=O)[C@@H](NC(=O)Cc3cccs3)[C@H]2SC1
inactive: locus YAL013W, strain DEP1, stronger effect = lower value 0.991 | locus YAL021C, strain ccr4, stronger effect = lower value 1.03 | locus YAL026C, strain drs2, stronger effect = lower value 0.991 | locus YAL030W, strain snc1, stronger effect = lower value 1.02 | locus YBL061C, strain skt5, stronger effect = lower value 1.03 | locus YBR009C, strain hhf1, stronger effect = lower value 0.974 | locus YBR021W, strain FUR4, stronger effect = lower value 1.01 | locus YBR023C, strain chs3, stronger effect = lower value 1.03 | locus YBR171W, strain sec66, stronger effect = lower value 1.02 | locus YBR229C, strain ROT2, stronger effect = lower value 0.948 | locus YBR231C, strain swc5, stronger effect = lower value 0.988 | locus YBR279W, strain paf1, stronger effect = lower value 0.987 | locus YCL011C, strain gbp2, stronger effect = lower value 0.973 | locus YCL016C, strain dcc1, stronger effect = lower value 0.986 | locus YCL029C, strain bik1, stronger effect = lower value 0.984 | locus YCL069W, strain vba3, stronger effect = lower value 1.01 | locus YCR088W, strain abp1, stronger effect = lower value 1.01 | locus YDL005C, strain med2, stronger effect = lower value 1.03 | locus YDL035C, strain GPR1, stronger effect = lower value 0.96 | locus YDL040C, strain nat1, stronger effect = lower value 1.02 | locus YDL074C, strain BRE1, stronger effect = lower value 0.993 | locus YDL101C, strain DUN1, stronger effect = lower value 0.989 | locus YDL134C, strain PPH21, stronger effect = lower value 0.959 | locus YDL185W, strain tfp1, stronger effect = lower value 0.965 | locus YDL192W, strain arf1, stronger effect = lower value 0.977 | locus YDR001C, strain nth1, stronger effect = lower value 1.02 | locus YDR069C, strain doa4, stronger effect = lower value 1.03 | locus YDR101C, strain arx1, stronger effect = lower value 0.972 | locus YDR137W, strain rgp1, stronger effect = lower value 0.962 | locus YDR150W, strain NUM1, stronger effect = lower value 0.983 | locus YDR159W, strain sac3, stronger effect = lower value 1.05 | locus YDR162C, strain NBP2, stronger effect = lower value 0.948 | locus YDR195W, strain ref2 1.04 | locus YDR297W, strain sur2, stronger effect = lower value 1.02 | locus YDR318W, strain mcm21, stronger effect = lower value 0.991 | locus YDR334W, strain swr1, stronger effect = lower value 0.986 | locus YDR335W, strain msn5, stronger effect = lower value 0.99 | locus YDR388W, stronger effect = lower value 0.981 | locus YDR392W, strain spt3, stronger effect = lower value 0.959 | locus YDR502C, strain sam2, stronger effect = lower value 0.997 | locus YEL003W, strain gim4, stronger effect = lower value 1 | locus YEL037C, strain rad23, stronger effect = lower value 1 | locus YEL061C, strain CIN8 (second series), stronger effect = lower value 1.01 | locus YEL061C, strain CIN8, stronger effect = lower value 0.984 | locus YER015W, strain faa2, stronger effect = lower value 0.972 | locus YER016W, strain bim1, stronger effect = lower value 0.987 | locus YER110C, stronger effect = lower value 0.972 | locus YER111C, strain swi4, stronger effect = lower value 0.995 | locus YER155C, strain BEM2 (second series), stronger effect = lower value 1 | locus YER155C, strain BEM2, stronger effect = lower value 1 | locus YER167W, strain BCK2, stronger effect = lower value 0.986 | locus YFR010W, strain ubp6, stronger effect = lower value 1.01 | locus YGL078C, strain dbp3, stronger effect = lower value 0.987 | locus YGL086W, strain mad1, stronger effect = lower value 0.979 | locus YGL167C, strain pmr1, stronger effect = lower value 1.02 | locus YGL173C, strain kem1, stronger effect = lower value 0.987 | locus YGL227W, strain vid30, stronger effect = lower value 1.04 | locus YGL240W, strain doc1, stronger effect = lower value 1.06 | locus YGL248W, strain PDE1, stronger effect = lower value 1.01 | locus YGL253W, strain hxk2, stronger effect = lower value 1 | locus YGR135W, strain pre9, stronger effect = lower value 1.04 | locus YGR252W, strain gcn5, stronger effect = lower value 1.03 | locus YHR013C, strain ard1, stronger effect = lower value 1.03 | locus YHR027C, strain rpn1, stronger effect = lower value 0.994 | locus YHR030C, strain SLT2, stronger effect = lower value 0.977 and 0.94 | locus YHR079C, strain IRE1 (second series), stronger effect = lower value 0.995 | locus YHR079C, strain IRE1, stronger effect = lower value 0.976 | locus YHR094C, strain hxt1, stronger effect = lower value 0.982 | locus YHR129C, strain ARP1, stronger effect = lower value 0.984 | locus YHR142W, strain chs7, stronger effect = lower value 0.995 | locus YHR200W, strain rpn10, stronger effect = lower value 0.983 | locus YIL066C, strain RNR3, stronger effect = lower value 0.972 | locus YIL073C, strain SPO22, stronger effect = lower value 1.04 | locus YIL125W, strain kgd1, stronger effect = lower value 0.983 | locus YIR030C, strain dcg1, stronger effect = lower value 0.99 | locus YJL092W, strain hpr5, stronger effect = lower value 1.01 | locus YJL095W, strain BCK1 (second series), stronger effect = lower value 1 | locus YJL095W, strain BCK1, stronger effect = lower value 1.05 and 0.96 | locus YJL115W, strain asf1, stronger effect = lower value 1.02 | locus YJL129C, strain trk1, stronger effect = lower value 1.05 | locus YJL134W, strain LCB3, stronger effect = lower value 0.99 | locus YJL154C, strain vps35, stronger effect = lower value 1.02 | locus YJL164C, strain tpk1, stronger effect = lower value 0.972 | locus YJL166W, strain qcr8, stronger effect = lower value 0.996 | locus YJL168C, strain set2, stronger effect = lower value 0.986 | locus YJL187C, strain SWE1 (second series), stronger effect = lower value 1.01 | locus YJL187C, strain SWE1, stronger effect = lower value 1.01 | locus YJR043C, strain POL32, stronger effect = lower value 0.963 | locus YJR066W, strain TOR1, stronger effect = lower value 0.995 | locus YJR075W, strain HOC1, stronger effect = lower value 1 | locus YKL009W, strain mrt4, stronger effect = lower value 1 | locus YKL068W, stronger effect = lower value 0.977 | locus YKL085W, strain MDH1 (second series), stronger effect = lower value 0.966 | locus YKL085W, strain MDH1, stronger effect = lower value 0.966 | locus YKL160W, strain elf1, stronger effect = lower value 1.01 | locus YKR001C, strain vps1, stronger effect = lower value 0.986 | locus YKR026C, strain gcn3, stronger effect = lower value 1.04 | locus YKR091W, strain srl3, stronger effect = lower value 0.999 | locus YLL001W, strain dnm1, stronger effect = lower value 0.992 | locus YLL026W, stronger effect = lower value 1.02 | locus YLL041C, strain sdh2, stronger effect = lower value 1.02 | locus YLR027C, strain aat2, stronger effect = lower value 1.01 | locus YLR039C, strain RIC1, stronger effect = lower value 0.986 | locus YLR058C, strain SHM2, stronger effect = lower value 0.978 | locus YLR102C, strain apc9, stronger effect = lower value 0.987 | locus YLR113W, strain HOG1, stronger effect = lower value 0.971 | locus YLR221C, strain rsa3, stronger effect = lower value 0.996 | locus YLR258W, strain gsy2, stronger effect = lower value 1 | locus YLR262C, strain YPT6 (second series), stronger effect = lower value 1.01 | locus YLR262C, strain YPT6, stronger effect = lower value 0.937 | locus YLR268W, strain sec22, stronger effect = lower value 0.975 | locus YLR320W, strain mms22, stronger effect = lower value 0.978 | locus YLR330W, strain CHS5, stronger effect = lower value 0.99 | locus YLR342W, strain FKS1 (second series), stronger effect = lower value 1 | locus YLR342W, strain FKS1, stronger effect = lower value 0.992 | locus YLR357W, strain rsc2, stronger effect = lower value 0.991 | locus YLR370C, strain arc18, stronger effect = lower value 1 | locus YLR371W, strain rom2, stronger effect = lower value 0.998 | locus YLR384C, strain iki3, stronger effect = lower value 1.03 | locus YLR418C, strain cdc73, stronger effect = lower value 1.01 | locus YML016C, strain PPZ1, stronger effect = lower value 0.996 | locus YML032C, strain rad52, stronger effect = lower value 0.98 | locus YML120C, strain ndi1, stronger effect = lower value 1 | locus YML124C, strain tub3, stronger effect = lower value 0.985 | locus YMR058W, strain fet3, stronger effect = lower value 0.923 | locus YMR078C, strain ctf18, stronger effect = lower value 0.986 | locus YMR125W, strain sto1, stronger effect = lower value 1.03 | locus YMR129W, stronger effect = lower value 1.02 | locus YMR205C, strain PFK2, stronger effect = lower value 1.02 | locus YMR223W, strain ubp8, stronger effect = lower value 1.01 | locus YMR231W, strain pep5, stronger effect = lower value 1.01 | locus YMR263W, strain SAP30, stronger effect = lower value 0.998 | locus YMR307W, strain GAS1, stronger effect = lower value 0.898 | locus YNL067W, strain RPL9B, stronger effect = lower value 1.01 | locus YNL071W, strain lat1, stronger effect = lower value 0.994 | locus YNL183C, strain NPR1, stronger effect = lower value 0.919 | locus YNL209W, strain ssb2, stronger effect = lower value 1 | locus YNL233W, strain BNI4, stronger effect = lower value 1.03 | locus YNL248C, strain rpa49, stronger effect = lower value 0.993 | locus YNL250W, strain rad50, stronger effect = lower value 0.995 | locus YNL271C, strain bni1, stronger effect = lower value 1 | locus YNL298W, strain CLA4, stronger effect = lower value 0.979 | locus YNL307C, strain MCK1, stronger effect = lower value 0.988 | locus YNL322C, strain KRE1 (second series), stronger effect = lower value 1.01 | locus YNL322C, strain KRE1, stronger effect = lower value 0.989 | locus YNR049C, strain mso1, stronger effect = lower value 1.02 | locus YNR052C, strain pop2, stronger effect = lower value 0.985 | locus YOL006C, strain TOP1, stronger effect = lower value 1.13 | locus YOL012C, strain htz1 0.756 | locus YOL147C, strain pex11, stronger effect = lower value 0.986 | locus YOR001W, strain rrp6, stronger effect = lower value 1.02 | locus YOR061W, strain CKA2, stronger effect = lower value 0.968 | locus YOR069W, strain VPS5, stronger effect = lower value 0.987 | locus YOR070C, strain gyp1, stronger effect = lower value 0.995 | locus YOR080W, strain dia2, stronger effect = lower value 1.02 | locus YOR083W, strain WHI5, stronger effect = lower value 0.993 | locus YOR106W, strain vam3, stronger effect = lower value 0.981 | locus YOR136W, strain idh2, stronger effect = lower value 0.983 | locus YOR144C, strain elg1, stronger effect = lower value 0.988 | locus YOR184W, strain ser1, stronger effect = lower value 1 | locus YOR231W, strain MKK1, stronger effect = lower value 0.972 | locus YOR265W, strain rbl2, stronger effect = lower value 1.02 | locus YOR270C, strain vph1, stronger effect = lower value 0.925 | locus YOR290C, strain snf2, stronger effect = lower value 0.992 | locus YOR316C, strain cot1, stronger effect = lower value 0.973 | locus YPL051W, strain arl3, stronger effect = lower value 0.995 | locus YPL055C, strain LGE1, stronger effect = lower value 0.989 | locus YPL078C, strain atp4, stronger effect = lower value 1.02 | locus YPL106C, strain sse1, stronger effect = lower value 0.945 | locus YPL240C, strain hsp82, stronger effect = lower value 1.04 | locus YPL256C, strain CLN2, stronger effect = lower value 0.962 | locus YPR119W, strain clb2, stronger effect = lower value 0.984 | locus YPR141C, strain kar3, stronger effect = lower value 0.983 | locus YPR163C, strain tif3, stronger effect = lower value 0.984 | locus YPR167C, strain met16, stronger effect = lower value 0.997 | strain wtn01, stronger effect = lower value 1
